Measured values: the supplement of paper PMC10849652
The full data set covers some 8,800 targets. This sample favours those with a hit. About 0.5% of all pairs of compound and target were hits. Unmarked numbers belong to inactive results.

What was measured:
Assay in all cases: log2 fold change, soluble protein after heating vs DMSO (PISA); higher = thermal stabilisation; K562 lysate, 10 uM; active = over 0.2 and 3.5 SD of the protein, either way, in both replicates (recomputed)
erlotinib = compound: C#Cc1cccc(Nc2ncnc3cc(OCCOC)c(OCCOC)cc23)c1 [erlotinib]
In short: (§1)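 The values are log-two fold changes in thermal stability compared with solvent controls and come from duplicates. They were obtained by TMTpro 16plex LC-MS/MS, with channel sums equalised, on the supernatant after 21,000xg for 90 min. That supernatant came from crude K562 extract at 1 mg/mL protein treated with 10 μM compound for 30 min, heated for 3 min across 48°C-58°C, pooled and brought to 0.5% NP-40 at 4°C.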

[1] = compound: C/C(=N\NC(=O)C1=CC(=CC=C1)S(=O)(=O)N2CCOCC2)/C3=C(C=CC(=C3)Cl)O
In short: as §1

[2] = compound: C1=CC(=CC=C1C2=NC3=C(N2)C=C(C=C3)C(=O)N)OC4=CC=C(C=C4)Cl
In short: as §1

[3] = compound: C1=CC2=C(C=CC(=C2)/C=C\3/C(=O)NC(=NCC4=CC=CS4)S3)N=C1
In short: as §1

[4] = compound: C1=CC2=NC=CN=C2C=C1/C=C/3\C(=O)NC(=O)S3
In short: as §1

[5] = compound: C1=CC=C(C=C1)C2=NC(=C(N2)C3=CC=NC=C3)C4=CC(=C(C=C4)Cl)O
In short: as §1

[6] = compound: C1=CC=C2C(=C1)C3=NNC4=CC=CC(=C43)C2=O
In short: as §1

[7] = compound: C1CCN(C1)C(=O)NC2=CC=CC(=C2)NC3=NC=C(C(=N3)NCCC4=CN=CN4)Br
In short: as §1

[8] = compound: C1CN(CCC1(CC2=CC=C(C=C2)Cl)N)C3=NC=NC4=C3C=CN4
In short: as §1

IRAK-1-4 Inhibitor I = compound: C1COCCN1CCN2C3=CC=CC=C3N=C2NC(=O)C4=CC(=CC=C4)[N+](=O)[O-] [IRAK-1-4 Inhibitor I]
In short: as §1

UniProt P53350, sequence (P53350 whole entry, looked up): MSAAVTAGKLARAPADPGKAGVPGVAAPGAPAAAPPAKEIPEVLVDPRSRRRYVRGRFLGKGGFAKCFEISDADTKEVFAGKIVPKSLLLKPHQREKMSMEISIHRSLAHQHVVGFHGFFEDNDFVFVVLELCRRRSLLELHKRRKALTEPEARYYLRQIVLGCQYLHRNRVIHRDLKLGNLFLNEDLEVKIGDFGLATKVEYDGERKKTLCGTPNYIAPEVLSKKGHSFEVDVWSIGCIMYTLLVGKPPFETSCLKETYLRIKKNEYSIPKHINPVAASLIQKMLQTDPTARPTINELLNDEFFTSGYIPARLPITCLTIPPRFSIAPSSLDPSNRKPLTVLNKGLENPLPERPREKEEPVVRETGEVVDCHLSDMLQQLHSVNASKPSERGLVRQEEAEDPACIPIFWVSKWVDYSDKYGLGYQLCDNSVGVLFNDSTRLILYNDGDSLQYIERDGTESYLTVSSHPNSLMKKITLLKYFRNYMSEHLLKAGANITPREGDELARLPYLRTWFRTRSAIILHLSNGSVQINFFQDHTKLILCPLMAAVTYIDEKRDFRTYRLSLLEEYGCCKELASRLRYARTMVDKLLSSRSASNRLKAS
UniProt Q5JRX3, sequence (Q5JRX3 whole entry, looked up): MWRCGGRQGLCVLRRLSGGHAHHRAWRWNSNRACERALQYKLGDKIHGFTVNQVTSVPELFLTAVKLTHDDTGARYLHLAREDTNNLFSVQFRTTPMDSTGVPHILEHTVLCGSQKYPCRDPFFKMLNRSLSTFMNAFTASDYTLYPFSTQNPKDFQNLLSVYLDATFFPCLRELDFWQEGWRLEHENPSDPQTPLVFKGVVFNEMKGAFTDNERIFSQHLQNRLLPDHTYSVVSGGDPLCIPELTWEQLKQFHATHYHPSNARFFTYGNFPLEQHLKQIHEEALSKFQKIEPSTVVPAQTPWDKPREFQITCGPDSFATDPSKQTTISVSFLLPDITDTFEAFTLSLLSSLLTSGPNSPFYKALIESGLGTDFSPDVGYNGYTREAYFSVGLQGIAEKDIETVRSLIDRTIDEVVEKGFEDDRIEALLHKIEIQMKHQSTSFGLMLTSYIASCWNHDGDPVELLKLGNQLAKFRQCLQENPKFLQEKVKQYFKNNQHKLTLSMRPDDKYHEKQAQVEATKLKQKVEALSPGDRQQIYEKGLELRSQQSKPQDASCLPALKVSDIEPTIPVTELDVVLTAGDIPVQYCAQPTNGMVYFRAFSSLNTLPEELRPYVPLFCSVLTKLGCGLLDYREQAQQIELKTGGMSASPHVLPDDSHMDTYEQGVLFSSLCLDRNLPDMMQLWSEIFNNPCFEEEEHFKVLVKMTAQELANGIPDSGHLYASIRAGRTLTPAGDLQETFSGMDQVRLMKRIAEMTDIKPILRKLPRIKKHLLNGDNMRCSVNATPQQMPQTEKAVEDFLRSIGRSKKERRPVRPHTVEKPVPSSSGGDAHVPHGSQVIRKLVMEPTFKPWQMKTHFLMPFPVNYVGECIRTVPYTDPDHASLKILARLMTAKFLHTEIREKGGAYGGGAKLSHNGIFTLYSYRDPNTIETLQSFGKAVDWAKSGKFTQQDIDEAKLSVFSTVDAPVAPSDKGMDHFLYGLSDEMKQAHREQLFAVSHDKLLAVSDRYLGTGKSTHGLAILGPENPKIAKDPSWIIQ
UniProt Q8WUM4, sequence (Q8WUM4 whole entry, looked up): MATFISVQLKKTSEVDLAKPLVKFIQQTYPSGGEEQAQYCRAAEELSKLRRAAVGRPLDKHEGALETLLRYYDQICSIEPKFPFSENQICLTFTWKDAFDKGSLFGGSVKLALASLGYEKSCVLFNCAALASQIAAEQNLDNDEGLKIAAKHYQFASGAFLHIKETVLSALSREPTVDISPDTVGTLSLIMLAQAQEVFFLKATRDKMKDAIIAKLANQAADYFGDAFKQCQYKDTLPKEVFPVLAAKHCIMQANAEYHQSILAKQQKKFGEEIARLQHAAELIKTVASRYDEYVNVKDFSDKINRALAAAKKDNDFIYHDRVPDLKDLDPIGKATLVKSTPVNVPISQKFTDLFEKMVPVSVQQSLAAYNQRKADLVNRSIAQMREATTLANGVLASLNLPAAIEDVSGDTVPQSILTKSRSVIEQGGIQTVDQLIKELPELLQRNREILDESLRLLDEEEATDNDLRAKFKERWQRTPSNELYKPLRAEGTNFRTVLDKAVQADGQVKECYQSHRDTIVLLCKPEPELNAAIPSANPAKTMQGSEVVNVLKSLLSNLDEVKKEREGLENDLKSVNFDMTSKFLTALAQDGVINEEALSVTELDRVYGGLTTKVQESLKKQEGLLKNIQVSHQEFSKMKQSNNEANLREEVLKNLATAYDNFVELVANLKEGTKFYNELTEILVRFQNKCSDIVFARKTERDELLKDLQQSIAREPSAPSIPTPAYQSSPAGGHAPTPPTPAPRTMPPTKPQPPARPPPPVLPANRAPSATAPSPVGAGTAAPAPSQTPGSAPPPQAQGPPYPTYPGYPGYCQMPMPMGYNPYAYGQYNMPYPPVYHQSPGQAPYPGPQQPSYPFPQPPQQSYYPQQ
UniProt Q9NR22, sequence (Q9NR22 whole entry, looked up): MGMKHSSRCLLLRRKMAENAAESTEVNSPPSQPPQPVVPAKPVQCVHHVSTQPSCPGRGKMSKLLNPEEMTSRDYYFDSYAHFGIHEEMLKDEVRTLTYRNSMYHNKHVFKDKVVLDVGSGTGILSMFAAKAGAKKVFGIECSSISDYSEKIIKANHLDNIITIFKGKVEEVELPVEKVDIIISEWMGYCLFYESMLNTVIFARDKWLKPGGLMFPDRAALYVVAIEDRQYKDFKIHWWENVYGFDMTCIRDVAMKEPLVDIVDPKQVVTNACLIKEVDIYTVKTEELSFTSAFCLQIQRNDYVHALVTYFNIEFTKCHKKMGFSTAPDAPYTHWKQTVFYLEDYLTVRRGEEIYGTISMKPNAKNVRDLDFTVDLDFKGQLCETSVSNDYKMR
UniProt P48426, sequence (P48426 whole entry, looked up): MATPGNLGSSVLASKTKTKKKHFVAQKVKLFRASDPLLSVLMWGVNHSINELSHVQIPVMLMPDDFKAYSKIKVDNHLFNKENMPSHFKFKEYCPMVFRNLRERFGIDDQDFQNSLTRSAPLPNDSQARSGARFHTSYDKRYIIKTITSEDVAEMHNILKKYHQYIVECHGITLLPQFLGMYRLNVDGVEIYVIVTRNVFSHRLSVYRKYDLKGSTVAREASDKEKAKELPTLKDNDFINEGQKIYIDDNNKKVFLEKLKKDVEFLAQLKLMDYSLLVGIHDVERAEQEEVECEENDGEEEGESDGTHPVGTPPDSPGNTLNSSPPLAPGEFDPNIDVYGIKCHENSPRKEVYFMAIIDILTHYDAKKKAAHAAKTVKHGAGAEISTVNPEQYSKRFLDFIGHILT
UniProt O60825, sequence (O60825 whole entry, looked up): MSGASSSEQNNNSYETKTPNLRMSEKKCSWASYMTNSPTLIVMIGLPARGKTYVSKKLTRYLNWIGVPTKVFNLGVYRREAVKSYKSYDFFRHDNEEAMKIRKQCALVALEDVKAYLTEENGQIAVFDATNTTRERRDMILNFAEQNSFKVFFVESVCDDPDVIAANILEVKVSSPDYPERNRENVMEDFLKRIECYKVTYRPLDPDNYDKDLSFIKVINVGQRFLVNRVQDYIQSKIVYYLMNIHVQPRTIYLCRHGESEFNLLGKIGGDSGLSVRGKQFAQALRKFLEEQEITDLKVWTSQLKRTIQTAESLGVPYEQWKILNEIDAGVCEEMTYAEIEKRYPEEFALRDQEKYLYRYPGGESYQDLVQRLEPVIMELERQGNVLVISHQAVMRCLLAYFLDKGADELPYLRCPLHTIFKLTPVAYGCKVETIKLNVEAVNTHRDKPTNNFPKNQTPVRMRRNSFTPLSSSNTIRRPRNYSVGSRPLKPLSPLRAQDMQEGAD
UniProt Q15269, sequence (Q15269 whole entry, looked up): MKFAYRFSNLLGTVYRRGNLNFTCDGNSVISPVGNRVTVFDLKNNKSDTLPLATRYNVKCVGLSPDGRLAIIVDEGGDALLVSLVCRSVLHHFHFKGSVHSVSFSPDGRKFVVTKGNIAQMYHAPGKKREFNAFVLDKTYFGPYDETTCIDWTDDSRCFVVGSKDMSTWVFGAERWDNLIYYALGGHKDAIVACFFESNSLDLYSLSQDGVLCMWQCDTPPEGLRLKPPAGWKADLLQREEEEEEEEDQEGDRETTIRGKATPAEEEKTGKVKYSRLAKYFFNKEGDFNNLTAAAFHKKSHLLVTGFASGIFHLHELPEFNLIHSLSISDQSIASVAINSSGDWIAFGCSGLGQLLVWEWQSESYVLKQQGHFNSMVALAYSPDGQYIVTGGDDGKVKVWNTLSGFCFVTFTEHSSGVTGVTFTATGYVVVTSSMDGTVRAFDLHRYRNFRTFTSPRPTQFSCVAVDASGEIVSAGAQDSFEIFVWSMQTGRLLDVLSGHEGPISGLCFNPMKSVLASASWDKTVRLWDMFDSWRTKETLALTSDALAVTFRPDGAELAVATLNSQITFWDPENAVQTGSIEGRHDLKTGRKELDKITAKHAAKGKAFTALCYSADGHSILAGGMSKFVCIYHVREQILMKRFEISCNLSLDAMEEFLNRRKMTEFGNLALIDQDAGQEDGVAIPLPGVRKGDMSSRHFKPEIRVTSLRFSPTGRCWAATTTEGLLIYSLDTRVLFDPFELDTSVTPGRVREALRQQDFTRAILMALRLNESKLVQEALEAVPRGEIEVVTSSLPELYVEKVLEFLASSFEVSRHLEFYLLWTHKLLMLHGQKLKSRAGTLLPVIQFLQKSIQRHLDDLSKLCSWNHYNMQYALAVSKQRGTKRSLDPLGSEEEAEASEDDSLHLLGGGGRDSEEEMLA
UniProt Q8N4L2, sequence (Q8N4L2 whole entry, looked up): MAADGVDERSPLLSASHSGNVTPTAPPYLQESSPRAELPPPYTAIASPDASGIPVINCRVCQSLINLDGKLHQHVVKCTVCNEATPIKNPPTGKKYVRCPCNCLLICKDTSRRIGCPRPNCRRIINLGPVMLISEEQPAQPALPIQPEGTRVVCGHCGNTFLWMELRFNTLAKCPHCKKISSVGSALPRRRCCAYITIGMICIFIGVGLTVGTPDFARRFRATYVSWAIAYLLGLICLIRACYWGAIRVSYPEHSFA

| Target | log2 fold change (erlotinib) | log2 fold change [1] | log2 fold change [2] | log2 fold change [3] | log2 fold change [4] | log2 fold change [5] | log2 fold change [6] | log2 fold change [7] | log2 fold change [8] | log2 fold change (IRAK-1-4 Inhibitor I) |
| --- | --- | --- | --- | --- | --- | --- | --- | --- | --- | --- |
| PTPN1 (UniProt P18031) | -0.007 | 0.065 | -0.015 | 0.025 | -0.011 | -0.005 | -0.019 | 0.027 | -0.017 | 0.024 |
| PRKCSH isoform 2 (UniProt P14314) | 0.038 | -0.107 | 0.084 | 0.024 | 0.001 | -0.054 | -0.011 | -0.009 | 0.015 | 0.001 |
| POLR2B (UniProt P30876) | 0.031 | 0.019 | -0.014 | 0.012 | -0.016 | -0.008 | -0.024 | 0.002 | -0.004 | -0.007 |
| POC5 (UniProt Q8NA72) | -0.022 | -0.083 | -0.01 | 0.069 | -0.025 | 0.039 | -0.144 | 0.045 | 0.043 | 0.069 |
| PCBP2 isoform 3 (UniProt Q15366) | -0.017 | 0.005 | -0.027 | 0.018 | 0.034 | 0.012 | 0.042 | 0.038 | -0.022 | -0.026 |
| PTGS1 isoform 6 (UniProt P23219) | -0.044 | 0.118 | 0.033 | -0.105 | -0.005 | 0.086 | -0.03 | 0.008 | -0.025 | 0.061 |
| PLEKHO2 (UniProt Q8TD55) | 0.188 | 0.008 | -0.023 | 0.106 | -0.06 | 0.184 | -0.014 | -0.075 | 0.186 | -0.004 |
| PIP4P2 (UniProt Q8N4L2) | 0.023 | 0.039 | -0.03 | 0.032 | -0.076 | 0.019 | -0.029 | 0.034 | 0.022 | -0.054 |
| PPP1R8 (UniProt Q12972) | 0.002 | -0.032 | 0.029 | 0.002 | -0.012 | 0.008 | 0.007 | -0.009 | 0.02 | 0.008 |
| PRRC2A (UniProt P48634) | -0.026 | -0.018 | 0.073 | -0.002 | 0.006 | -0.09 | 0.014 | 0.01 | 0.006 | 0.026 |
| PLK1 (UniProt P53350) | 0.006 | -0.032 | -0.013 | 0.077 | -0.092 | 0 | -0.147 | -0.069 | 0.143 | -0.141 |
| PITRM1 isoform 2 (UniProt Q5JRX3) | -0.035 | 0.011 | 0.077 | 0.04 | -0.037 | -0.025 | 0.009 | 0.016 | 0.024 | -0.015 |
| PWP2 (UniProt Q15269) | 0.051 | -0.076 | -0.036 | 0.02 | 0.015 | -0.012 | -0.013 | 0.018 | 0.04 | -0.027 |
| PDCD6IP isoform 2 (UniProt Q8WUM4) | 0.027 | 0.046 | 0.009 | 0.01 | -0.02 | 0.007 | -0.007 | 0.002 | 0.007 | -0.002 |
| PCLAF (UniProt Q15004) | 0 | -0.026 | 0.057 | -0.006 | -0.059 | -0.015 | 0.012 | 0.037 | -0.052 | 0.016 |
| PFKFB2 (UniProt O60825) | -0.007 | -0.012 | 0.03 | -0.004 | 0.005 | -0.02 | 0.02 | -0.004 | 0.002 | -0.001 |
| PLA2G4B isoform 6 (UniProt P0C869) | 0.099 | 0.064 | 0.048 | -0.099 | 0.023 | 0.062 | -0.021 | -0.011 | 0.026 | 0.065 |
| PTGES2 (UniProt Q9H7Z7) | 0.008 | 0.056 | -0.133 | 0.066 | -0.054 | 0.174 | 0.162 | 0.028 | -0.023 | 0.161 |
| POLR2M (UniProt P0CAP2) | 0.075 | -0.053 | 0.014 | 0.034 | -0.013 | 0.027 | -0.045 | -0.182 | -0.002 | 0.026 |
| PPP4R2 (UniProt Q9NY27) | 0.004 | -0.007 | 0.025 | 0.063 | -0.029 | -0.02 | 0.013 | 0.004 | 0.004 | 0.012 |
| PGGT1B (UniProt P53609) | -0.02 | 0.039 | -0.076 | -0.011 | 0.047 | 0.14 | 0.045 | 0.008 | -0.018 | -0.006 |
| PIK3C3 (UniProt Q8NEB9) | 0.014 | -0.059 | 0.004 | 0.017 | 0.025 | 0.009 | 0.053 | -0.084 | 0.015 | 0.081 |
| PHGDH (UniProt O43175) | 0.033 | 0.155 | 0.05 | -0.222 | -0.092 | -0.012 | 0.04 | 0.045 | 0.021 | 0.011 |
| PFAS (UniProt O15067) | 0.014 | 0.03 | 0.006 | 0.015 | 0.011 | -0.017 | -0.018 | -0.026 | 0.001 | -0.006 |
| PKN1 isoform 2 (UniProt Q16512) | -0.014 | 0.007 | 0.018 | -0.048 | -0.042 | -0.004 | -0.175 | -0.191 | -0.203 | -0.174 |
| PRMT8 (UniProt Q9NR22) | 0.01 | -0.003 | 0.009 | -0.046 | -0.015 | 0.024 | -0.031 | -0.012 | 0.013 | 0.024 |
| PIP4K2B (UniProt P78356) | 0.038 | -0.193 | -0.021 | 0.012 | 0.096 | 0.067 | 0.013 | 0.032 | -0.02 | -0.019 |
| PCBD2 (UniProt Q9H0N5) | -0.012 | -0.033 | 0.044 | -0.022 | 0.079 | 0.005 | -0.014 | -0.018 | -0.015 | -0.01 |
| PUS1 (UniProt Q9Y606) | 0.033 | -0.174 | 0.007 | 0.01 | 0.024 | 0.005 | -0.06 | 0.016 | -0.021 | 0.004 |
| PIP4K2A (UniProt P48426) | -0.04 | -0.239 (active) | 0.032 | 0.001 | 0.225 | 0.135 | 0.105 | 0.103 | -0.006 | -0.007 |
